# Data taken from article PMC7862700, “An all-to-all approach to the identification of sequence-specific readers for epigenetic DNA modifications on cytosine”.
# Experiments:
# Assay in all cases: DAPPL (digital affinity profiling via proximity ligation, sequencing); 10 mM Tris-HCl pH 7.5, 50 mM NaCl, 1 mM DTT, 4% glycerol, room temperature, 30 min; GST-TFs on glutathione beads, 16-mer random dsDNA library, 0.1% formaldehyde crosslink after washing; high values mean tight binding
# [1] = molecular target: T1, FLI1 (Homo sapiens, UniProt Q01543 1-452); settings: protein: recombinant; tags: N-terminal GST; dsDNA, one strand shown
# T1 sequence: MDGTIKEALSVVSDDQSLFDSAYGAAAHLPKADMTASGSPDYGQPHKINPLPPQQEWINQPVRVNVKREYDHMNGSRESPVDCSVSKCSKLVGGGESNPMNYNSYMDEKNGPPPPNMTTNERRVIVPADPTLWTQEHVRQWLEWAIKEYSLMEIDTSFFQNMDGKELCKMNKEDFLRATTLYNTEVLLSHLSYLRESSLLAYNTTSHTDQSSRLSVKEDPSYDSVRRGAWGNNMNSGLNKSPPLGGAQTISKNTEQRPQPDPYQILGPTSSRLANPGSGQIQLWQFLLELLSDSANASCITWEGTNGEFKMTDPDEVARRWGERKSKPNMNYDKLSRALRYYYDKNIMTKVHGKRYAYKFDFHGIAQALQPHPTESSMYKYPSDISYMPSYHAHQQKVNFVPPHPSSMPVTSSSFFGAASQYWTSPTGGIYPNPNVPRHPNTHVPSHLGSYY
# How it was run: (§1)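 Sequencing on an Illumina NextSeq500 followed washing, crosslinking with 0.1% formaldehyde, proximity ligation (BsaI/T4 ligase, 1 h, 37 °C) and PCR amplification of pools that had been incubated for 30 min at room temperature with 200 nmole of a random double-stranded 16-mer DNA library in Tris/NaCl/DTT/glycerol buffer. Each pool held DNA-barcoded human transcription factors, expressed in yeast as GST fusions and captured on glutathione beads, plus a tag-only sample. Binding signal is a hexamer's read frequency for a factor divided by its frequency in the tag-only sample.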
# [2] = molecular target: T2, ELK1 (Homo sapiens, UniProt P19419 1-428); settings: protein: recombinant; tags: N-terminal GST; dsDNA, one strand shown
# T2 sequence: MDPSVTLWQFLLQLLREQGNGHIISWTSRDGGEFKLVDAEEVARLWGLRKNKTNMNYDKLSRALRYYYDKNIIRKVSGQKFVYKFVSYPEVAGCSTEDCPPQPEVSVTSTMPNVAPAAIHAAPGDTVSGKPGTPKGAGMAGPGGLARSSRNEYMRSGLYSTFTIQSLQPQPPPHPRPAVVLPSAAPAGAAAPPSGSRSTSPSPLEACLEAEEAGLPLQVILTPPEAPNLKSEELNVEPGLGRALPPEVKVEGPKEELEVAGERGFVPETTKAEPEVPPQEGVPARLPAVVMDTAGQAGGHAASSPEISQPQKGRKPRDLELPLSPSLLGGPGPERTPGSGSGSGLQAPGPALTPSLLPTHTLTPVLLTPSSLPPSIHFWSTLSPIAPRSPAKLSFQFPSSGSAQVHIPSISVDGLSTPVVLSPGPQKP
# How it was run: as §1
# [3] = molecular target: T3, GABPA (Homo sapiens, UniProt Q06546 1-454); settings: protein: recombinant; tags: N-terminal GST; dsDNA, one strand shown
# T3 sequence: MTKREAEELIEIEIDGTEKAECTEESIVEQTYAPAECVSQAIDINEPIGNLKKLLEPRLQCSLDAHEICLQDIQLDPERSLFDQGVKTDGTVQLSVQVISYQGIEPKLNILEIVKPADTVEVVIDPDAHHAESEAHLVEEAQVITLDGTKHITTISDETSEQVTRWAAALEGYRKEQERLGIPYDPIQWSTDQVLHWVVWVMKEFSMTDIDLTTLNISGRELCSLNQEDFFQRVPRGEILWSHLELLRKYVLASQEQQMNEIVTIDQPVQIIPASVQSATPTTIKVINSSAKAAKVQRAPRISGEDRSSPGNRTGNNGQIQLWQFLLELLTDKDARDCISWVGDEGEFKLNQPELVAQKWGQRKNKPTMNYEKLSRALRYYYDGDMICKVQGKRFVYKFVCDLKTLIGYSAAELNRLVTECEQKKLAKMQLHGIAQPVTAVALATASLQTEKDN
# How it was run: as §1
# [4] = molecular target: T4, ERG (Homo sapiens, UniProt P11308 1-479); settings: protein: recombinant; tags: N-terminal GST; dsDNA, one strand shown
# T4 sequence: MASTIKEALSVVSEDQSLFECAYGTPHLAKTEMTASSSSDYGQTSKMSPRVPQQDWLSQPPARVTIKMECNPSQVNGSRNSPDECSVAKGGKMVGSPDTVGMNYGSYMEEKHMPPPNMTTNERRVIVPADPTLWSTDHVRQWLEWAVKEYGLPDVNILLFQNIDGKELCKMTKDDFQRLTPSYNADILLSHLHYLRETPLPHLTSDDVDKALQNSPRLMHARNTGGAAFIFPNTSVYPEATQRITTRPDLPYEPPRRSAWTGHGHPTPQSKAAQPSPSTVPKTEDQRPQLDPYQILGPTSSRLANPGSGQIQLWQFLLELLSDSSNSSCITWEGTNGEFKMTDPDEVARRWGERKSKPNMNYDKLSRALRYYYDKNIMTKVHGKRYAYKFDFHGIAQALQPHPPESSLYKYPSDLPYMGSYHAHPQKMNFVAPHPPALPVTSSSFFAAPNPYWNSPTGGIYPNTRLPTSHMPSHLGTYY
# How it was run: as §1
# [5] = molecular target: ELF1 (Homo sapiens, UniProt P32519 1-619); settings: protein: recombinant; tags: N-terminal GST; dsDNA, one strand shown
# ELF1, sequence (P32519 whole entry): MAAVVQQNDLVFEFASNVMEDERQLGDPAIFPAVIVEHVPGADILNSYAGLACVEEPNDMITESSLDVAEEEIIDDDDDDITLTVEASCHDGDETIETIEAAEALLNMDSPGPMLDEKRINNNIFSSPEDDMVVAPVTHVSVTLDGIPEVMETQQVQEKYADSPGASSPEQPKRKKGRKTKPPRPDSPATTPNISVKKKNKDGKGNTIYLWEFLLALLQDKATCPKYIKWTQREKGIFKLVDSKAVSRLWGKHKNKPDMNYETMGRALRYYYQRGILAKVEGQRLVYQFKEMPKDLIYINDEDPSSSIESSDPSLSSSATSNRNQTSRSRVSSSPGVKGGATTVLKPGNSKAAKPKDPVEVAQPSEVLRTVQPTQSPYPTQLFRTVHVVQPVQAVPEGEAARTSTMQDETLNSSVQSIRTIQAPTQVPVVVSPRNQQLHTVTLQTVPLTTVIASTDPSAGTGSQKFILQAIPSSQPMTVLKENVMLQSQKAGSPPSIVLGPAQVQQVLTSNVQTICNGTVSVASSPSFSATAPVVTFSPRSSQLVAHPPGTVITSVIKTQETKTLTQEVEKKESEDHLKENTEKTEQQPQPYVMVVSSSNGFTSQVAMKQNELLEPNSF
# How it was run: as §1
# [6] = molecular target: T5, EHF (Homo sapiens, UniProt Q9NZC4 1-300); settings: protein: recombinant; tags: N-terminal GST; dsDNA, one strand shown
# T5 sequence: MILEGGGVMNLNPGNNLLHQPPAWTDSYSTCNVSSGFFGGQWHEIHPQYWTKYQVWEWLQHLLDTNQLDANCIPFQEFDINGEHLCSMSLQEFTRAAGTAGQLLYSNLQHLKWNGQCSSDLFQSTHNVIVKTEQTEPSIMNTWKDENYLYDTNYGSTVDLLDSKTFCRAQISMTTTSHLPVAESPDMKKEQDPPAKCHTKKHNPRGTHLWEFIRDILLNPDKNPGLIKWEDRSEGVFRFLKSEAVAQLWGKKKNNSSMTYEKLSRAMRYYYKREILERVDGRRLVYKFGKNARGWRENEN
# How it was run: as §1
# [7] = molecular target: SPI1 (Homo sapiens, UniProt P17947 1-270); settings: protein: recombinant; tags: N-terminal GST; dsDNA, one strand shown
# How it was run: as §1
# [8] = molecular target: SPIB (Homo sapiens, UniProt Q01892 1-262); settings: protein: recombinant; tags: N-terminal GST; dsDNA, one strand shown
# SPIB, sequence (Q01892 whole entry): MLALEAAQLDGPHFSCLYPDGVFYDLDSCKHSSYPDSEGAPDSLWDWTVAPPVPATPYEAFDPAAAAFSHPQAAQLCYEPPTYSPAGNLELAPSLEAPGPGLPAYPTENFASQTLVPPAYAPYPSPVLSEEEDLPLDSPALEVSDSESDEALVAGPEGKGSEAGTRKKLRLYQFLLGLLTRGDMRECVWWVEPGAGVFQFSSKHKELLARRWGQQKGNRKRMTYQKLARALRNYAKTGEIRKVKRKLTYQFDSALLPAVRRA
# How it was run: as §1
# [9] = molecular target: T6, ELK3 (Homo sapiens, UniProt P41970 1-407); settings: protein: recombinant; tags: N-terminal GST; dsDNA, one strand shown
# T6 sequence: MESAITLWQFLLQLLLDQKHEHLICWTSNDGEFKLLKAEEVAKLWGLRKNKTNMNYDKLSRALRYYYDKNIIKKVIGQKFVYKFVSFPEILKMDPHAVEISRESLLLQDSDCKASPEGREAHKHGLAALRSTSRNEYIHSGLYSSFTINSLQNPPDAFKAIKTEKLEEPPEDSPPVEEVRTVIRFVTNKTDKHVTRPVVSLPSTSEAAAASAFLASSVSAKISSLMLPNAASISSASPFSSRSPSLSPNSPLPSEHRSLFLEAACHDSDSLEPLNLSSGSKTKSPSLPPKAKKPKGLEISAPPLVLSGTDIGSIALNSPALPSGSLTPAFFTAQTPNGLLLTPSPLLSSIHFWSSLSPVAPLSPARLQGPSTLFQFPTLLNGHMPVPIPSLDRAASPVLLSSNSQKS
# How it was run: as §1
# [10] = molecular target: T7, FEV (Homo sapiens, UniProt Q99581 1-238); settings: protein: recombinant; tags: N-terminal GST; dsDNA, one strand shown
# T7 sequence: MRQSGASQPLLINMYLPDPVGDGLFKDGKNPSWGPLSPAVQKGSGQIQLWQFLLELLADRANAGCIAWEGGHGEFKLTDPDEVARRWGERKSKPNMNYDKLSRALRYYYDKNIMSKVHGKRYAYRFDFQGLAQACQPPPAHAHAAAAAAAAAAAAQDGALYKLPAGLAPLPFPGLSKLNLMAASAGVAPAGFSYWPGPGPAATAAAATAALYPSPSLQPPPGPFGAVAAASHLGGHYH
# How it was run: as §1
# [11] = molecular target: ETV5 (Homo sapiens, UniProt P41161 1-510); settings: protein: recombinant; tags: N-terminal GST; dsDNA, one strand shown
# ETV5, sequence (P41161 whole entry): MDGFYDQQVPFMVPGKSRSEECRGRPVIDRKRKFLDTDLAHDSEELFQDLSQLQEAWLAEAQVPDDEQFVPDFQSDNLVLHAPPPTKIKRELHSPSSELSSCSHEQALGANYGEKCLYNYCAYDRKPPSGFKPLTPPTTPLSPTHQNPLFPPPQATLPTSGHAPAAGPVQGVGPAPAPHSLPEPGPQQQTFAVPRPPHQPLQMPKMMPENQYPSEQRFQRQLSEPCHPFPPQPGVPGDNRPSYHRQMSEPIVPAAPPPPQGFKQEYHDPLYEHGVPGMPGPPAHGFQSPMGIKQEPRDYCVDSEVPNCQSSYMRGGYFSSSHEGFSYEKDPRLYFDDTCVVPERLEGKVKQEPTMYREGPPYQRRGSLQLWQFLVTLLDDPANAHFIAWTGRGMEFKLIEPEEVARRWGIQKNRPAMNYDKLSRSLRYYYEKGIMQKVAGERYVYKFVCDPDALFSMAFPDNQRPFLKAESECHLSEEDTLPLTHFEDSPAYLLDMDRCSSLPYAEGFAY
# How it was run: as §1
# [12] = molecular target: HSF1 (Homo sapiens, UniProt Q00613 1-529); settings: protein: recombinant; tags: N-terminal GST; chain copies: 3; dsDNA, one strand shown
# HSF1, sequence (Q00613 whole entry): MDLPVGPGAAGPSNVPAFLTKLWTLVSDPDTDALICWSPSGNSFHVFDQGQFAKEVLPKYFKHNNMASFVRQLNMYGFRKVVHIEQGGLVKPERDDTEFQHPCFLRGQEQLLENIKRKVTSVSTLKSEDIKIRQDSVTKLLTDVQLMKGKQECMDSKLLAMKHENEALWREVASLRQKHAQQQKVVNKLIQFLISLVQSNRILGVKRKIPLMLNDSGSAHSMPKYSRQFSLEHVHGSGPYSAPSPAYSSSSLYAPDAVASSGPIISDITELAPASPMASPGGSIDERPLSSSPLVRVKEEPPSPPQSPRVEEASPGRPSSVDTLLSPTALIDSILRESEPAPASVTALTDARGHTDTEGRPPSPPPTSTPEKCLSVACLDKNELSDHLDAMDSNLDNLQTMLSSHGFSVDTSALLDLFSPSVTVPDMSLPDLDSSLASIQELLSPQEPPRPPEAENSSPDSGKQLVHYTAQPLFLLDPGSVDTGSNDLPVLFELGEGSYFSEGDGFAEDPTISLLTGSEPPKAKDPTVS
# How it was run: as §1
# [13] = molecular target: T8, SPIC (Homo sapiens, UniProt Q8N5J4 1-248); settings: protein: recombinant; tags: N-terminal GST; dsDNA, one strand shown
# T8 sequence: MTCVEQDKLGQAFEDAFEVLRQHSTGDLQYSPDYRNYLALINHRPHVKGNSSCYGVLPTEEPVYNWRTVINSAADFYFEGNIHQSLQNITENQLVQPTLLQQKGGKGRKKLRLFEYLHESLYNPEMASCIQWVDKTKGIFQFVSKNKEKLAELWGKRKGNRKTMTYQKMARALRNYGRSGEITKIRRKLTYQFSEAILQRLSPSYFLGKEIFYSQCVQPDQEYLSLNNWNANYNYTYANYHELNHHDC
# How it was run: as §1
# [14] = molecular target: ELF4 (Homo sapiens, UniProt Q99607 1-663); settings: protein: recombinant; tags: N-terminal GST; dsDNA, one strand shown
# ELF4, sequence (Q99607 whole entry): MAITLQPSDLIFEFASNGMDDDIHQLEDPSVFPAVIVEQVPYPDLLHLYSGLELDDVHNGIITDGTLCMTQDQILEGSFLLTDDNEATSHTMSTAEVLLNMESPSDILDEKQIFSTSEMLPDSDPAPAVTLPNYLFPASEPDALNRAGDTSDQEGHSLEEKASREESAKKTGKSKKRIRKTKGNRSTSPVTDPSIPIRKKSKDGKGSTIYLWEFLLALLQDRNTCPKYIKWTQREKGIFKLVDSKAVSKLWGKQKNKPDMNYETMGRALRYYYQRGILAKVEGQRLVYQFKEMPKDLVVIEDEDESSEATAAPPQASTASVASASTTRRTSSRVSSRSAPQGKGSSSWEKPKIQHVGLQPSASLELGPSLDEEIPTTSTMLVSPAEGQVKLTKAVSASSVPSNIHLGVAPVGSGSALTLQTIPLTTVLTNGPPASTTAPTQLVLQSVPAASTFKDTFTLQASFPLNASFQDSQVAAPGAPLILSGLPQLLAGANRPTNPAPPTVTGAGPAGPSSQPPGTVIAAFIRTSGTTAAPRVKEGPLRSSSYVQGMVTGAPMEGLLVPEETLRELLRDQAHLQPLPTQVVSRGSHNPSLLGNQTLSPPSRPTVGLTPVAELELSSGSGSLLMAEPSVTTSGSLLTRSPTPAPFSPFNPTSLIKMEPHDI
# How it was run: as §1
# [15] = molecular target: T9, ELK4 (Homo sapiens, UniProt P28324-2 1-405); settings: protein: recombinant; tags: N-terminal GST; dsDNA, one strand shown
# T9 sequence: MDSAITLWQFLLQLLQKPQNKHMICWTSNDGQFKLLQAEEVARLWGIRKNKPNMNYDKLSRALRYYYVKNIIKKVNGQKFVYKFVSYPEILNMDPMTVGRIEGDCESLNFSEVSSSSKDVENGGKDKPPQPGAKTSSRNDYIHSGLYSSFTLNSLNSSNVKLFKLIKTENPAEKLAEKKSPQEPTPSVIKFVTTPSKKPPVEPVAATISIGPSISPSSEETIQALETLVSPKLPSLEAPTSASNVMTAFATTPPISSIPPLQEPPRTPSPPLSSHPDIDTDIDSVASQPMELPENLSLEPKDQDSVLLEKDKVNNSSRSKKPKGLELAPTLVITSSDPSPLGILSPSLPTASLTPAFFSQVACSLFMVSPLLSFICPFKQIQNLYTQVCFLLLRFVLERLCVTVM
# How it was run: as §1
# [16] = molecular target: T10, ETV2 (Homo sapiens, UniProt O00321 1-342); settings: protein: recombinant; tags: N-terminal GST; dsDNA, one strand shown
# T10 sequence: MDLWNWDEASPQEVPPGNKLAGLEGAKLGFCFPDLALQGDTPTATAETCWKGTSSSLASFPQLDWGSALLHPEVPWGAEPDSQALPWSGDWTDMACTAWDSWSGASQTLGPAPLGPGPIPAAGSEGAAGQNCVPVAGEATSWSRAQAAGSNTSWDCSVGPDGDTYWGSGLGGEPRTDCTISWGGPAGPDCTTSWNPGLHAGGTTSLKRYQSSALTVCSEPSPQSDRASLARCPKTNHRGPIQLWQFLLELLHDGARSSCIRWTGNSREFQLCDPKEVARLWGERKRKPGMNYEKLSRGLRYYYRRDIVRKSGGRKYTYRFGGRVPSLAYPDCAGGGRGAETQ
# How it was run: as §1
# [17] = molecular target: T11, ELF3 (Homo sapiens, UniProt P78545 1-371); settings: protein: recombinant; tags: N-terminal GST; dsDNA, one strand shown
# T11 sequence: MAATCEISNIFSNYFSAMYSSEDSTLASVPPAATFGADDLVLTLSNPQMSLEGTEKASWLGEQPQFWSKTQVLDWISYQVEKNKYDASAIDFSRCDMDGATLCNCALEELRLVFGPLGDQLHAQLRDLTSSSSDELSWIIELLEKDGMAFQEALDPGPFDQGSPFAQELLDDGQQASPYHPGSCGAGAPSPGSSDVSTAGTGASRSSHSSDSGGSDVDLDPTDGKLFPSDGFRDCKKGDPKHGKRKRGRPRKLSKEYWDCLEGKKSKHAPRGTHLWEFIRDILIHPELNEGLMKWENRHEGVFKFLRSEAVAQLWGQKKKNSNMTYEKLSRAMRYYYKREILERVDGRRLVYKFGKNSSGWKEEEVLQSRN
# How it was run: as §1
# [18] = molecular target: CRX (Homo sapiens, UniProt O43186 1-299); settings: protein: recombinant; tags: N-terminal GST; dsDNA, one strand shown
# CRX, sequence (O43186 whole entry): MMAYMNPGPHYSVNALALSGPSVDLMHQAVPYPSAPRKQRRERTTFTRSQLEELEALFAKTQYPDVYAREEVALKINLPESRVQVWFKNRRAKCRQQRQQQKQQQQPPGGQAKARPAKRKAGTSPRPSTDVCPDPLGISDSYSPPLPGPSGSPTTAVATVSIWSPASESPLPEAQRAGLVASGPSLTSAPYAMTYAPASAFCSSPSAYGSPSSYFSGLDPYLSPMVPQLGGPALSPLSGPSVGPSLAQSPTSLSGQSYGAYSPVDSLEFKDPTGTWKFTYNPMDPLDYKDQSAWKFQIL
# How it was run: as §1
# [19] = molecular target: ETV1 (Homo sapiens, UniProt P50549 1-477); settings: protein: recombinant; tags: N-terminal GST; dsDNA, one strand shown
# ETV1, sequence (P50549 whole entry): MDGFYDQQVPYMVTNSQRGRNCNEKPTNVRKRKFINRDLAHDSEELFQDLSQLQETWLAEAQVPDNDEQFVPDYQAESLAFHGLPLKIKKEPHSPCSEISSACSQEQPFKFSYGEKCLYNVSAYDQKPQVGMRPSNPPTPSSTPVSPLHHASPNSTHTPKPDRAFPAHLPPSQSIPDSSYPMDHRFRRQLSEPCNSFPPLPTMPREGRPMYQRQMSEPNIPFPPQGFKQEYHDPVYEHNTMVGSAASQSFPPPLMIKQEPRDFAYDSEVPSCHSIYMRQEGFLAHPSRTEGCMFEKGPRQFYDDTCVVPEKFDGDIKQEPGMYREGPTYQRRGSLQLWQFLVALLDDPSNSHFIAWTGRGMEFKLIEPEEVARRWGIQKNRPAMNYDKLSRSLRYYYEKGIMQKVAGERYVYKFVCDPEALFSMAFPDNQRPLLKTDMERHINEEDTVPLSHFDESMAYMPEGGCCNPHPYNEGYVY
# How it was run: as §1
sequence,measurement,setting,value
CTCTAT,binding signal,[1],"1.09 fold enrichment (6-mer frequency, TF over GST control)"
same,binding signal,[2],"1.22 fold enrichment (6-mer frequency, TF over GST control)"
same,binding signal,[3],"1.2 fold enrichment (6-mer frequency, TF over GST control)"
same,binding signal,[4],"1.17 fold enrichment (6-mer frequency, TF over GST control)"
same,binding signal,[5],"1.22 fold enrichment (6-mer frequency, TF over GST control)"
same,binding signal,[6],"1.09 fold enrichment (6-mer frequency, TF over GST control)"
same,binding signal,[7],"1.16 fold enrichment (6-mer frequency, TF over GST control)"
same,binding signal,[8],"1.17 fold enrichment (6-mer frequency, TF over GST control)"
same,binding signal,[9],"1.11 fold enrichment (6-mer frequency, TF over GST control)"
same,binding signal,[10],"1.11 fold enrichment (6-mer frequency, TF over GST control)"
same,binding signal,[11],"1.15 fold enrichment (6-mer frequency, TF over GST control)"
same,binding signal,[12],"1.11 fold enrichment (6-mer frequency, TF over GST control)"
same,binding signal,[13],"1.05 fold enrichment (6-mer frequency, TF over GST control)"
same,binding signal,[14],"1.18 fold enrichment (6-mer frequency, TF over GST control)"
same,binding signal,[15],"1.19 fold enrichment (6-mer frequency, TF over GST control)"
same,binding signal,[16],"1.21 fold enrichment (6-mer frequency, TF over GST control)"
same,binding signal,[17],"1.2 fold enrichment (6-mer frequency, TF over GST control)"
same,binding signal,[18],"1.1 fold enrichment (6-mer frequency, TF over GST control)"
same,binding signal,[19],"1.13 fold enrichment (6-mer frequency, TF over GST control)"
